PubChem BioAssay AID686979 (National Center for Advancing Translational Sciences (NCATS), 2013)
Values joined by “and” are separate entries in the source; they are usually repeats but may differ in a detail not shown here. Identical values can stand only once. In all, about 420,000 compounds went through this assay and about 50,000 (12%) were called active. Inconclusive results (about 26%) are left out. Calls follow the shape of the dose curve; as a rule, active = well fitted inhibition curve with a large enough effect; inconclusive = small, poorly fitted or top-dose-only effect; inactive = flat fitted curve, though single readings scatter. Many of the other results were omitted from the sample, so actives are more common in it than they were. Some structures have more than one record in an assay (separate samples or runs), and their calls can disagree.

Assay: qHTS for Inhibitors of human tyrosyl-DNA phosphodiesterase 1 (TDP1): qHTS in cells in presence of CPT; also: nearly all actives have a fitted effect of over 55% in size
Details: chicken DT40 Tdp1-/-;hTDP1 cells + 20 nM CPT, ATP luminescence, 48 h; series mostly up to 46.2 µM; activity change, negative = growth inhibition: at the top concentration
Summary of the method: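 Cell growth measured by CellTiter-Glo luminescence after a minimum 48 h, 37 C compound exposure with 20 nM CPT in Tdp1-knockout DT40 cells stably expressing hTDP1, seeded 400/well; qHTS titration format.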
% is scaled to controls: 0 for no effect and ±100 for the full control effect; potency is read from the fitted curve at half-maximal effect.

Question: With `CCOC(=O)c1cc2c(=O)n3ccccc3nc2n(CC2CCCO2)c1=NC(=O)c1ccccc1Br` (configuration not stated) as the molecule, how does the “activity change, negative = growth inhibition” value read?
Answer: Its value is 4.33% (inactive).

Question: For `Cc1ccc(C)c(Oc2c(C(F)(F)F)oc3c(CN4CCN(C)CC4)c(O)ccc3c2=O)c1`, which Potency is on record?
Answer: The Potency was 23.1 µM (active).

Question: For `CCCCOc1ccc(C(=O)NO)cc1`, which Potency is on record?
Answer: Its Potency is 10 µM (active).

Question: For `CNCC(O)CN1CCN(c2ccccc2OC)CC1` (configuration not stated), which “activity change, negative = growth inhibition” value is on record?
Answer: Its value is -3.99% (inactive).

Question: For `COc1ccc(S(=O)(=O)NC(C)C(=O)N2CCCCCC2)cc1` (configuration not stated), which “activity change, negative = growth inhibition” value is on record?
Answer: The value was -0.956% (inactive).

Question: For `O=C(NCCN1CCOCC1)C1CCN(S(=O)(=O)c2ccccc2)CC1`, which “activity change, negative = growth inhibition” value is on record?
Answer: Its value is 13.8% (inactive).

Question: For `O=C(NCC(O)c1nc2ccccc2[nH]1)c1ccc(Br)cc1` (configuration not stated), which “activity change, negative = growth inhibition” value is on record?
Answer: The value was -11.6% (inactive).

Question: Which “activity change, negative = growth inhibition” value does the source give for `Cc1cccc(OCC(=O)OCC(=O)Nc2ccc(Cl)cn2)c1` here?
Answer: Its value is 0.866% (inactive).

Question: For `COc1ccc(CNC(=O)c2ccc(NS(=O)(=O)c3ccc4[nH]c(=O)[nH]c4c3)cc2)cc1OC`, which “activity change, negative = growth inhibition” value is on record?
Answer: Its value is -1.98% (inactive).

Question: For `COc1cccc(OC)c1C(=O)Nc1ccc2c(c1)n(C)c(=O)n2C`, which “activity change, negative = growth inhibition” value is on record?
Answer: The value was 15.1% (inactive).

Question: For `CC(NC(=O)c1cc(=O)[nH]c2ccccc12)c1ccc(F)cc1F` (configuration not stated), which “activity change, negative = growth inhibition” value is on record?
Answer: The value was 7.75% (inactive).

Question: With `O=C(CN1CCc2ccccc21)NC(c1ccccc1)c1ccccc1` as the molecule, how does the “activity change, negative = growth inhibition” value read?
Answer: The value was -13.1% (inactive).

Question: For `O=C(Nc1c2c(nn1-c1cccc(Cl)c1)CS(=O)(=O)C2)c1cccs1`, which “activity change, negative = growth inhibition” value is on record?
Answer: The value was 4.51% (inactive).

Question: For `S=C(NCc1ccc2c(c1)OCO2)NCc1ccco1`, which “activity change, negative = growth inhibition” value is on record?
Answer: Its value is 3.98% (inactive).

Question: With `CNC(=O)C[C@H]1C(=O)N(Cc2ccccc2)C[C@@H]1CSC` as the molecule, how does the “activity change, negative = growth inhibition” value read?
Answer: The value was -20.4% (inactive).

Question: Which “activity change, negative = growth inhibition” value does the source give for `CC(=O)Nc1ccc(C(=O)CSc2nc3ccc(C)cc3[nH]2)cc1` here?
Answer: The value was -0.86% (inactive).

Question: Which “activity change, negative = growth inhibition” value does the source give for `CN(C(=O)COC(=O)c1cc(-c2ccco2)nc2ccccc12)C1CCS(=O)(=O)C1` (configuration not stated) here?
Answer: The value was -5.97% (inactive).

Question: With `Cc1cc(C)cc(NC(=O)C(c2ccccc2)N2CCN(CC(=O)N3CCCC3)CC2)c1` (configuration not stated) as the molecule, how does the “activity change, negative = growth inhibition” value read?
Answer: The value was 4.68% (inactive).

Question: With `O=C(NNS(=O)(=O)Cc1ccccc1)c1ccc([N+](=O)[O-])cc1` as the molecule, how does the “activity change, negative = growth inhibition” value read?
Answer: The value was -13% (inactive).

Question: With `O=C(CSCc1c(F)cccc1Cl)NCC1CCCO1` (configuration not stated) as the molecule, how does the “activity change, negative = growth inhibition” value read?
Answer: Its value is -10.4% (inactive).

Question: With `Cc1ccc(S(=O)(=O)N[C@H]2CCC[C@@H]2O)cc1` as the molecule, how does the “activity change, negative = growth inhibition” value read?
Answer: The value was 23.7% (inactive).

Question: With `CCc1c(C)nc2c(-c3ccccc3)c(C)nn2c1Nc1ccc(NC(C)=O)cc1` as the molecule, how does the “activity change, negative = growth inhibition” value read?
Answer: Its value is -8.91% (inactive).

Question: For `COc1ccc(CCNS(=O)(=O)c2cccc3cccnc23)cc1OC`, which “activity change, negative = growth inhibition” value is on record?
Answer: The value was -2.46% (inactive).

Question: With `Cc1c(NS(=O)(=O)c2cc(C(=O)NCCc3ccc(F)cc3)cc(Cl)c2Cl)c(=O)n(-c2ccccc2)n1C` as the molecule, how does the “activity change, negative = growth inhibition” value read?
Answer: The value was -26% (inactive).

Question: Which Potency does the source give for `CN1/C(=C\C(=O)c2cccnc2Cl)C(C)(C)c2ccccc21` here?
Answer: The Potency was 20.6 µM (active).

Question: Which “activity change, negative = growth inhibition” value does the source give for `O=C1CSC(c2ccc(Cl)cc2)N1` (configuration not stated) here?
Answer: Its value is -5.3% (inactive).

Question: For `COc1cccc(CNc2nc3nc4c(c(=O)n3[nH]2)CCC4)c1`, which “activity change, negative = growth inhibition” value is on record?
Answer: Its value is 7.39% (inactive).

Question: Which “activity change, negative = growth inhibition” value does the source give for `CCC(C)CN1C(=O)CN(S(C)(=O)=O)CC1(C)C(=O)Nc1ccc2c(c1)OCCO2` (configuration not stated) here?
Answer: Its value is -11.4% (inactive).

Question: For `COc1cccc(C(=O)Nc2cc3c(cc2Br)OCCCO3)c1`, which “activity change, negative = growth inhibition” value is on record?
Answer: Its value is -23% (inactive).

Question: Which “activity change, negative = growth inhibition” value does the source give for `O=C(CCc1nnc2ccc(NCc3ccccc3Cl)nn12)NCC1CCN(C2CCCC2)C1` (configuration not stated) here?
Answer: Its value is 9.38% (inactive).

Question: With `COc1ccccc1-n1ccnc(SCC(=O)NC2CCCCC2)c1=O` as the molecule, how does the “activity change, negative = growth inhibition” value read?
Answer: The value was -22.8% (inactive).

Question: For `Cc1cccc(-c2nc(SCc3ccc(Br)cc3)n3[nH]c(=O)cc3n2)c1`, which Potency is on record?
Answer: The Potency was 16.4 µM (active).

Question: For `O=C(Oc1ccccc1Cl)c1ccc(N2CCOCC2)c([N+](=O)[O-])c1`, which “activity change, negative = growth inhibition” value is on record?
Answer: Its value is -13.1% (inactive).

Question: For `COc1ccc(C(C)NC(=O)C2CCCC2)cc1` (configuration not stated), which “activity change, negative = growth inhibition” value is on record?
Answer: The value was 28% (inactive).

Question: For `CS(=O)(=O)N1CCc2cc(C(=O)Nc3ccccc3Br)ccc21`, which “activity change, negative = growth inhibition” value is on record?
Answer: The value was 1.75% (inactive).

Question: With `COc1ccc(CC(=O)NC2CCSc3ccccc32)cc1OC` (configuration not stated) as the molecule, how does the “activity change, negative = growth inhibition” value read?
Answer: The value was -18.5% (inactive).

Question: With `COc1cc2[nH]c(=S)n(Cc3ccc(F)cc3)c(=O)c2cc1OC` as the molecule, how does the “activity change, negative = growth inhibition” value read?
Answer: The value was -26.5% (inactive).

Question: For `COCCN(C(=O)C(C)C)c1nnc(-c2ccc(C(C)(C)C)cc2)s1`, which Potency is on record?
Answer: The Potency was 20.6 µM (active).

Question: Which “activity change, negative = growth inhibition” value does the source give for `O=C(COC(=O)CSc1ccccc1)Nc1ccc(F)cc1F` here?
Answer: The value was -4.02% (inactive).

Question: Which Potency does the source give for `Cc1oc2ncnc(N3CCCCC3)c2c1C(=O)N1CCN(c2cccc(Cl)c2)CC1` here?
Answer: The Potency was 16.4 µM (active).

Question: With `CC1=CC=CC2=N/C(=N\S(=O)(=O)c3ccc(F)cc3F)c3ccccc3CN12` as the molecule, how does the “activity change, negative = growth inhibition” value read?
Answer: The value was -4.68% (inactive).

Question: With `C/C(CC(=O)NCc1ccc(Cl)cc1)=N\NC(=O)COc1ccc(C)cc1Br` as the molecule, how does the Potency read?
Answer: Its Potency is 16.4 µM (active).

Question: With `CC(C)C(=O)NC(C)c1nnc2n1CCN(Cc1cccc3ncccc13)CC2` (configuration not stated) as the molecule, how does the activity change, negative = growth inhibition read?
Answer: The activity change, negative = growth inhibition was 24.6% [at 9.04 µM] (inactive).

Question: For `CC(=O)Nc1ccc(S(=O)(=O)N2CCCC2C(=O)O)cc1` (configuration not stated), which “activity change, negative = growth inhibition” value is on record?
Answer: Its value is 6.9% (inactive).

Question: For `COc1cccc(OCc2nnc3n2N=C(c2ccccc2)C(CC(=O)O)S3)c1` (configuration not stated), which “activity change, negative = growth inhibition” value is on record?
Answer: The value was 0.703% (inactive).

Question: Which “activity change, negative = growth inhibition” value does the source give for `COC(=O)c1ccccc1NC(=O)CSc1nc2c(c(=O)[nH]1)CCC2` here?
Answer: Its value is -3% (inactive).

Question: Which Potency does the source give for `CN(C)c1ccc(-c2nc(NCCN3CCOCC3)c3ccccc3n2)cc1` here?
Answer: Its Potency is 5.8 µM (active).

Question: For `CCN1/C(=C/C(=S)Nc2ccccc2)Sc2ccccc21`, which “activity change, negative = growth inhibition” value is on record?
Answer: The value was -77.9% (inactive).

Question: For `O=C(NCCc1ccccc1)c1cnc2sc(N3CCCC3)nn2c1=O`, which Potency is on record?
Answer: The Potency was 16.4 µM (active).

Question: Which Potency does the source give for `CC(C)Oc1ccc(/C=C(\NC(=O)/C=C/c2ccco2)C(=O)NCCc2nc3ccccc3[nH]2)cc1` here?
Answer: The Potency was 18.4 µM (active).

Question: Which Potency does the source give for `Cc1ccc(NC(=O)c2cccc(N(C)C)c2)cc1NC(=O)c1ccc(O)cc1` here?
Answer: The Potency was “inactive and 29.9 µM (active)”.

Question: With `C[C@@H]1CN([C@@H](C)CO)C(=O)CCCn2cc(nn2)CO[C@H]1CN(C)S(=O)(=O)c1ccc(-n2cccn2)cc1` as the molecule, how does the “activity change, negative = growth inhibition” value read?
Answer: The value was -1.95% (inactive).

Question: For `CN(Cc1ccccc1)C(=O)[C@@H]1CCCN1C(=O)[C@@H]1CCCN1C(=O)c1c(F)cccc1F`, which “activity change, negative = growth inhibition” value is on record?
Answer: The value was 1.59% (inactive).

Question: With `Cc1ccc(C(=O)N/C(=C/c2cccnc2)C(=O)O)cc1` as the molecule, how does the “activity change, negative = growth inhibition” value read?
Answer: The value was 1.55% (inactive).

Question: With `CCCC1NC(=O)NC(C)=C1C(=O)OCC` (configuration not stated) as the molecule, how does the “activity change, negative = growth inhibition” value read?
Answer: The value was 13.2% (inactive).

Question: For `O=C(NNS(=O)(=O)c1ccc(F)cc1)C1CCCCC1`, which “activity change, negative = growth inhibition” value is on record?
Answer: The value was 2.3% (inactive).

Question: Which “activity change, negative = growth inhibition” value does the source give for `O=c1c2ccccc2ncn1CCc1ccncc1` here?
Answer: The value was 6.46% (inactive).

Question: For `NC(=O)Cc1nc2scc(-c3ccc(Cl)cc3)c2c(=O)[nH]1`, which “activity change, negative = growth inhibition” value is on record?
Answer: The value was -7.61% (inactive).

Question: For `COCCNC(=O)c1ccc2nc(Cc3ccc(OC)c(OC)c3)oc2c1`, which “activity change, negative = growth inhibition” value is on record?
Answer: Its value is -0.805% (inactive).

Question: For `c1ccc(C2c3[nH]c4ccccc4c3CCN2Cc2cccn2-c2cccnc2)nc1` (configuration not stated), which “activity change, negative = growth inhibition” value is on record?
Answer: The value was -17.5% (inactive).

Question: Which “activity change, negative = growth inhibition” value does the source give for `CCCOc1cccc(C(=O)NCCCNC(=O)c2cccnc2)c1` here?
Answer: Its value is -1.65% (inactive).

Question: For `Cc1nnc(SCC(=O)NC(=O)NC2CCCC2)n1N`, which Potency is on record?
Answer: Its Potency is “inactive”.
